Shown are actives, neighbours in structure and some others; about 2.3% of the full set was active somewhere.
CHT PAM: allosteric activators of human choline transporter CHT; Q9GZV3; CHT-expressing cells, membrane potential dye, choline EC20; hits give high values; LV-AA mutant CHT in HEK293 cells; B-score at 10 µM; hit rate 0.49% among 310,000;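 active = initial fluorescence not abnormally high and integrated response B-score, plate-corrected, over 3 SD above library mean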
Target sequence (Q9GZV3 whole entry, looked up): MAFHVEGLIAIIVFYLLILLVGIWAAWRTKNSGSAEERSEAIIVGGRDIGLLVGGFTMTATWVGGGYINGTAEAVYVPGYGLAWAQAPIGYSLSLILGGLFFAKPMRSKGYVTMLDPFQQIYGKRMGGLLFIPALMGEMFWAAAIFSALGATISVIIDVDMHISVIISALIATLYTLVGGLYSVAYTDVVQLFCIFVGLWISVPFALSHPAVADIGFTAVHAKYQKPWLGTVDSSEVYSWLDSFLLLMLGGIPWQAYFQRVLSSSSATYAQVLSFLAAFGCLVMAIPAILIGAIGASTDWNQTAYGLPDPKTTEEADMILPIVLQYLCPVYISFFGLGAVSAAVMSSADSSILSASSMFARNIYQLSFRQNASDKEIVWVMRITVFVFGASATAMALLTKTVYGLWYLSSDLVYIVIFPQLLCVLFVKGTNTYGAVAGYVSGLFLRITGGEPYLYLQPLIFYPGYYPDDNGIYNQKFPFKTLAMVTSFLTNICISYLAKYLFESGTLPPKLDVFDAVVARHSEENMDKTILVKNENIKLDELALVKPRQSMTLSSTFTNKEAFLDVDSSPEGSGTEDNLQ
ANO1 activ: activates or potentiates the mouse TMEM16A chloride channel; Q8BHY3; HEK293 TMEM16A/YFP-H148Q/I152L, iodide quench fluorescence; hits give low values; B-score at 10 µM; hit rate 0.3% among 340,000;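 active = fluorescence-ratio B-score plate-corrected deviation score at least 3 library SD below zero, with starting fluorescence score within 5 deviations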;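 also: channel opened by trigger with iodide after compound preincubation; score built on the fluorescence ratio of max minus min over baseline; more negative score means more quench and so TMEM16A activation or potentiation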
CHT block: inhibitors of human choline transporter CHT | Q9GZV3 | CHT-expressing cells, membrane potential dye, choline response; hits give low values | B-score at 10 µM | hit rate 0.86% among 310,000 | AID 488975;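 active = B-score over 3 SD under the library average, and starting fluorescence ratio not unusually high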;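 also: choline stimulus applied at its EC90 after an EC20 pre-addition; B-score computed on integrated fluorescence ratio after choline addition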
ANO1 block: inhibitors of mouse TMEM16A calcium-activated chloride channel; Q8BHY3; HEK293 TMEM16A/YFP iodide influx fluorescence, ionomycin; normalized B-score (activity score, 25-100; higher = stronger inhibition) at 10 µM; hit rate 1.2% among 310,000; AID 588511;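 active = ratio plate-corrected score three or more library SD toward inhibition, starting fluorescence score within five deviations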;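 also: score derived from kinetic fluorescence span divided by baseline fluorescence per well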
CHT act confirm: human CHT activation, confirmatory screen. activation, % at 10 µM. hit rate 91% among 2,500. AID 504833. shares compounds with CHT PAM. CHT-expressing cells, membrane potential dye fluorescence (FDSS); % of choline EC20–EC90 response window; HEK293 expressing CHT LV-AA mutant; choline added at its EC20;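 active = primary screen active, with duplicate mean activation above negative control mean plus 3 SD, cut at about 11% in these data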
HEK293 MP dye: CHT activator counter-screen hit in parental HEK293 cells | shares compounds with CHT PAM | membrane potential dye fluorescence (FDSS); measured after EC20 choline addition | ratio readout change at 10 µM, hits read low | hit rate 62% among 2,500;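 active = duplicate-averaged ratio beyond 3 SD from buffer wells, up or down, though filed actives are nearly all decreases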
Numbers without * were called inactive; i = inactive; . = no result given.

SMILES | CHT PAM | ANO1 activ | CHT block | ANO1 block | CHT act confirm | HEK293 MP dye
CCOC(=O)c1ccc(N=Nc2c(C)[nH]n(-c3ccccc3)c2=O)cc1 | i | i | i | i | . | .
Cc1cc[n+](CC(=O)c2cccc([N+](=O)[O-])c2)c2ccccc12 | 8.8* | i | i | i | 49* | -58*
C/C(CC(=O)Nc1ccc(Cl)c(Cl)c1)=N\NC(=O)C(=O)N1CCCCC1 | i | i | i | i | . | .
COc1cc(/C=C2/C(=O)NN(c3ccc(Cl)c(Cl)c3)C2=O)cc([N+](=O)[O-])c1O | i | i | i | i | . | .
Nc1c2c(nc3c1CCC3)CCCC2 | 12* | . | i | i | 44* | -70*
CC1Cc2cc(S(=O)(=O)N3CCN(c4ccccc4F)CC3)ccc2N1C(=O)C1CC1 (stereo unspecified) | 7.5* | i | i | i | 20* | i
Nc1cccc2nc3ccccc3cc12 | 13* | i | i | i | 27* | -55*
O=C(c1cccc(F)c1)N1CCC(c2nc3ccccc3s2)CC1 | i | i | i | i | . | .
CCOc1ccccc1N1CCN(C(=O)NCc2ccc(Cl)cc2)CC1 | i | i | i | i | . | .
COc1ccc2c(c1)c(C(=O)CN1CCOCC1)c(C)n2C | i | i | i | i | 38* | -37*
O=C(CSc1nnc2ccccn12)NC(=O)NC1CCCC1 | i | i | i | i | . | .
COc1ccc(-c2c[n+]3c(n2-c2ccc(C)cc2)CCCCC3)cc1 | 12* | i | i | 25* | 13* | i
CC(=O)c1sc(NC(=O)C=C(C)C)nc1C | i | i | i | i | . | .
CC(C)N(C(=O)COC(=O)[C@@H]1CC(O)CN1S(=O)(=O)c1ccc(C(C)(C)C)cc1)C(C)C (stereo partly specified) | 7.1* | i | i | i | 9 | i
O=C(COc1cccc2ccccc12)N/N=C/c1ccco1 | i | i | i | i | . | .
COCCN(C(=O)c1ccc(-c2ccc(Cl)cc2)o1)c1c(N)n(Cc2ccccc2)c(=O)[nH]c1=O | i | i | i | i | . | .
Cc1cc(C)nc(NS(=O)(=O)c2ccc(NC(=O)c3cccc(N4C(=O)CCC4=O)c3)cc2)n1 | i | i | i | i | . | .
CN=c1scc(-c2ccc(Br)cc2)n1C | i | i | i | i | 35* | -44*
CN(C)CCSc1nnc2sc3ccccc3n12 | 6.6* | i | i | i | 58* | -55*
C(=N\n1cnnc1)/c1ccc2ncccc2c1 | 8* | i | i | i | 67* | -80*
Cc1cc(C)nc(NS(=O)(=O)c2ccc(NC(=O)c3cccs3)cc2)n1 | i | i | i | i | . | .
Cc1cccn2c(=O)c3cc(C(=O)N4COCC4(C)C)sc3nc12 | i | i | i | i | 35* | -30*
CCc1nc(SCC(=O)Nc2ccc(F)cc2)c2c(=O)n(C)c(=O)n(C)c2n1 | i | i | i | i | . | .
CCN(C[C@H]1N[C@@](C)(C(=O)OC)[C@H]2C(=O)N(Cc3ccccc3)C(=O)[C@@H]12)C(=O)Nc1ccc(C)cc1 | . | i | . | . | . | .
CC1(C)CC(=O)C(N=Nc2cc3c(cc2[N+](=O)[O-])OCCO3)=C(O)C1 | i | i | i | i | . | .
SMILES | CHT PAM | ANO1 activ | CHT block | ANO1 block | CHT act confirm | HEK293 MP dye
CCOC(=O)n1cc(C(=O)c2ccccc2O)cn1 | i | i | i | i | 30* | -38*
Cc1cc(C)cc(NC(=O)CSc2nc3c(c(=O)[nH]2)CN(Cc2ccc(F)cc2)CC3)c1 | i | i | i | i | . | .
CC1CC(C)CN(S(=O)(=O)N2CCCC(C(=O)NC3CCCCC3C)C2)C1 (stereo unspecified) | i | i | i | i | . | .
Cc1cccn2c(=O)c(/C=C(\C#N)C(=O)NC3CCS(=O)(=O)C3)c(Oc3ccccc3Cl)nc12 (stereo unspecified) | i | i | i | i | 8 | -47*
O=S(=O)(O)c1cccc(N=Nc2c(O)ccc3ccccc23)c1 | i | i | i | i | 33* | -39*
CCCCNC(=S)N(C)/N=C/c1c(F)c(F)c(F)c(F)c1F | 6.5* | i | i | i | 17* | i
COc1ccc(S(=O)(=O)Nc2ccc(F)cc2)cc1N(C)S(=O)(=O)c1ccc(Cl)cc1 | i | i | i | i | . | .
CSc1nc(NCc2ccccc2)c2c3c(sc2n1)CN(C)CC3 | i | i | i | i | . | .
CN1C(=O)c2ccc(C(=O)NCc3ccco3)cc2C1=O | i | i | i | i | . | .
COc1ccc(C(CCNC(C)c2ccccc2)c2ccc(F)cc2)cc1 (stereo unspecified) | i | i | i | i | 44* | i
CCCCCCCCC1=NCCc2c1[nH]c1ccccc21 | i | i | i | i | 48* | i
CCN(CC)CCCNc1ncnc2ccccc12 | 7.8* | i | i | i | 61* | -66*
CCN(Cc1ccccc1)C(=O)c1[nH]c2ccc(OC)cc2c1C | . | i | . | . | . | .
CC1CCN(Cc2c(C(=O)N/N=C/c3ccc(C(C)(C)C)cc3)nnn2-c2nonc2N)CC1 | 7* | i | i | i | 14* | i
Brc1ccc2c(c1)OCCOCCOc1cc(Br)ccc1OCCOCCOCCO2 | 14* | i | i | 100* | 57* | i
Nc1ncnc2c1ncn2[C@@H]1O[C@H](CNCC#Cc2ccccc2)[C@@H](O)[C@H]1O | . | i | . | . | . | .
Cc1cccc2cc(CN(Cc3nnnn3C3CCCCC3)C3CCCC3)c3nnnn3c12 | i | i | i | i | . | .
N#Cc1c(C(F)(F)F)cc(-c2ccc(F)cc2)[nH]c1=O | i | i | i | i | . | .
CCOC(=O)c1cnc2ccc(C(=O)OC)cc2c1Nc1cccc(C(=O)O)c1 | 11* | i | i | i | 75* | -74*
O=C(CSc1nnc(Cc2cccs2)n1C1CCCCC1)N1CCCc2ccccc21 | 6.4* | i | i | i | 31* | i
COc1ccc(C(=O)N(CCc2ccccc2)Cc2ccccc2)c(OC)n1 | 10* | i | i | i | 14* | i
CCN(CC)CCNc1cc(C)nc2c1C(=O)C(=O)C=C2N1CCCCC1 | 7.3* | i | i | i | 65* | -66*
CCOC(=O)c1ccc(NC(=S)N2CCC(O)CC2)cc1 | i | i | i | i | . | .
Clc1ccc(-c2c[n+](Cc3cccc(Cl)c3)c3n2CCC3)cc1 | 8.1* | i | i | i | 69* | -54*
CC1=CC(C)(C)[N+](C)=CN1c1ccccc1 | i | i | i | i | . | .
